An excerpt weighted towards active compounds, which were near 9.2% of everything screened.
SMN2 splice up – enhancers of SMN2 splice variant expression; HEK293 SMN2-luciferase splicing reporter, luminescence, 30-36 h; actives 2.8% (n = 210,000); AID 1458; Potency, µM (series often up to 46.1 µM), inactives show at the highest dose activity change, positive = activation, actives largely listed as activators; also: % of control where 0% means no effect; nearly all actives have a fitted effect of over 55% in size
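HEK293 cells carry an SMN2 […]–luciferase reporter in which exon 7 inclusion puts luciferase in frame. Cells were plated 10-12 h before compound addition, then incubated 30-36 h at 37C. ONE-Glo luminescence was read; sodium butyrate at 4.5 mM final served as control.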
ELG1 genotox – genotoxicity induction in ELG1-luciferase HEK293T cells; HEK293T ELG1-luciferase reporter, luminescence, 16 h; Potency, µM (top dose mostly 46 µM), inactives show at the highest dose activity change, positive = activation, most hits filed as activators; actives 1.3% (n = 330,000); also: % of control where 0% means no effect; nearly all actives have a fitted effect of over 60% in size
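HEK293T cells expressing luciferase-tagged ELG1 were exposed to compound or DMSO vehicle for 16 hr at 37 °C and 5% CO2. Luciferase activity was then measured with ONE-Glo after 30 min at room temperature.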
ELG1 repair inh – inhibitors of ELG1-dependent DNA repair in HEK293T cells. Potency, µM (series often up to 46.1 µM), without a hit: at the highest dose activity change, negative = inhibition, usual class: inhibitors. actives 2.3% (n = 330,000). HEK293T ELG1-luciferase reporter, luminescence, 16 h; DNA damage induced by 5-fluorouridine. AID 504467; also: % is scaled to controls: 0 for no effect and ±100 for the full control effect; nearly all actives have a fitted effect of over 55% in size
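HEK293T cells expressing luciferase-tagged ELG1 (2,000/well) received 5-Fluorouridine plus compound or DMSO for 16 hr at 37 °C. Luciferase was read by ONE-Glo luminescence after 30 min at room temperature.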
Rab9 prom act – Rab9 promoter activation; Huh7 Rab9 promoter-luciferase reporter, luminescence, 24 h; Potency, µM (series often up to 9.22 µM), for the others: at the top dose activation, negative = inhibition, usual class: activators; actives 2.8% (n = 320,000); AID 485297; also: % of control where 0% means no effect; nearly all actives have a fitted effect of over 60% in size
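Steps: seed 1500 Huh7 Rab9-luc cells per well, rest 2 h at 37 °C; add compound in DMSO; incubate 24 h; add luciferase reagent, 10 min ambient; read luminescence.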
NPC1 prom act – NPC1 promoter activation | Potency, µM (series often up to 9.22 µM), inactives show top-dose activation, usual class: activators | Huh7 NPC1 promoter luciferase reporter, 24 h | actives 2.4% (n = 320,000); also: % of control where 0% means no effect; nearly all actives have a fitted effect of over 60% in size
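Huh7 reporter cells (NPC1 promoter driving luciferase) are dosed with compound for 24 h at 37 °C, 5% CO2; luciferase detection reagent is then added and luminescence measured after 10 min at ambient temperature.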
FLuc modulator – firefly luciferase modulation, counter-screen for miR-21 project. purified FLuc, Km substrates, luminescence inhibition. P08659. Potency, µM (top dose mostly 57.5 µM), for inactives: at the top dose activity change, negative = inhibition, most hits filed as inhibitors. actives 6.9% (n = 360,000);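 also: plate controls were vehicle for no effect and reference inhibitor for full effect; nearly all actives have a fitted effect of over 55% in size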
Target sequence (P08659 whole entry, looked up): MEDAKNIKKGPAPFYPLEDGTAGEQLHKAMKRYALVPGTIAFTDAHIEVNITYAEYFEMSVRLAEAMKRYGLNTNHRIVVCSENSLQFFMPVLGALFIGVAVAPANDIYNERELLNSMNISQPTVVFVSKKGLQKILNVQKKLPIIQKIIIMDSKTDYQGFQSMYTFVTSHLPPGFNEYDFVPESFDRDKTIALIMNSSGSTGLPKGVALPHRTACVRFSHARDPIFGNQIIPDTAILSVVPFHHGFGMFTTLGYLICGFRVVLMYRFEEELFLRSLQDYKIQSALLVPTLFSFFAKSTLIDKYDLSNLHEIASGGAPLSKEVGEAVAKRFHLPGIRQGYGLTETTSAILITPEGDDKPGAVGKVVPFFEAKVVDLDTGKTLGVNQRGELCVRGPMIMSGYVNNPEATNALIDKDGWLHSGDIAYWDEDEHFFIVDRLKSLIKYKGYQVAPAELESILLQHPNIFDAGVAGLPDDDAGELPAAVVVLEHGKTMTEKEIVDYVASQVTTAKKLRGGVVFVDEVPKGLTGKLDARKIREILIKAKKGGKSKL
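Purified P. pyralis luciferase (10nM final) with 10uM D-luciferin and 10uM ATP (Km levels) in 50mM Tris acetate pH 7.5, 10mM Mg acetate, 0.01% Tween-20, 0.05% BSA; qHTS 6-point titration, ~60 µM downward; luminescence read.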
* marks the source's active call; other numbers are inactive results; ? = inconclusive; . = no result given; [ ] = dose if it differs, or a comment. Calls follow the shape of the dose curve; as a rule, active = well fitted curve in the direction sought with a large enough effect; inconclusive = small, poorly fitted or top-dose-only effect, or another doubt; inactive = no such curve, though single readings can be large; an effect the other way counts as inactive or inconclusive. Potency is read from the fitted curve at half-maximal effect.

SMILES	SMN2 splice up	ELG1 genotox	ELG1 repair inh	Rab9 prom act	NPC1 prom act	FLuc modulator
CCOC(=O)[C@@H]1[C@H]2COc3cc(OC)ccc3[C@H]2N2C(=O)N(c3ccc(C)cc3)C(=O)[C@@]12C	.	-1%	15%	3%	0%	4%
CCN(CC)S(=O)(=O)c1cccc(-c2nnc(-c3ccc(C)cc3)o2)c1	-12%	7%	?	11%	10%	-8%
CCOC(=O)Cc1csc(NC(=O)COc2ccccc2)n1	4%	-1%	-1%	-5%	-4%	?
Cc1ccc(-c2csc3ncnc(-n4cnc5ccccc54)c23)cc1	.	-3%	10µM*	-10%	-24%	1%
O=Cc1sc(Nc2ccccc2)nc1Cl	-17%	-3%	-5%	2%	-2%	?
O=C(NCc1ccccc1Cl)[C@@H]1CCCN1S(=O)(=O)c1ccc(Cl)cc1	.	0%	-19%	.	.	.
CCc1cc2c(SCC(=O)c3ccccc3)ncnc2s1	8.9µM*	?	?	2%	20%	?
COc1ccc(NC(=O)CSc2cn(CCNC(=O)c3c(F)cccc3F)c3ccccc23)cc1	-5%	.	.	.	.	-16%
COc1cc(N2Cc3ccccc3C2)ccc1C=O	.	4µM*	?	?	?	21µM*
COc1ccc(/C=C/c2ccc3cccc(O)c3n2)cc1Br	.	?	?	16%	?	6µM*
C[C@H](Br)C(=O)Nc1ccc(C(=O)O)c(O)c1	-9%[9.22 µM]	.	.	.	.	.
CCCCN1CC(c2nc3ccccc3n2CCCCOc2ccccc2C)CC1=O (stereo not given)	.	.	.	.	.	-1%
Cc1cc2oc3c(c(=O)c2cc1C)C1(C(=O)N(C)c2ccccc21)N(CCO)C3=O (stereo not given)	-3%	.	.	.	.	-1%
Cc1nc(NCc2ccco2)c2c3c(sc2n1)CCC3	22µM*	1%	-28%	14%	-14%	2%
CN(C)c1nc(Oc2ccc(OCCOc3ccccc3)nn2)nc(N(C)C)n1	.	4%	6%	-9%	-7%	-1%
CNC1(C(N)=O)CCNCC1	.	0%	-5%	-6%	-3%	-3%
COC(=O)c1cc(NC(=O)c2cccs2)ccc1N1CCOCC1	9%	-6%	-17%	-2%	-5%	-5%
Cn1cccc1C(=O)N1CCC2(CCN(Cc3nccs3)CC2)CC1	-16%	.	.	.	.	.
COc1ccc(/C=C2\SC(N3CCc4ccccc4C3)=NC2=O)cc1	-32%	-2%	-2%	-4%	0%	?
O=c1oc(-c2ccco2)nc2sc3c(c12)CCCC3	14µM*	0%	?	-3%	11%	1.5µM*
Cc1ccccc1C(=O)Nc1ccnn1C1CCN(Cc2cnn(C(C)C)c2)CC1	.	2%	11%	0%	0%	-2%
O=C(NNC(=O)c1cccs1)c1cccc(F)c1	.	7%	?	13%	-1%	-7%
Cc1cccc(C)c1NC(=O)CN1C(=O)c2ccccc2Sc2ncccc21	.	.	.	.	.	0%
COc1nc(-c2ccc(C)cc2)ccc1-c1noc(-c2ccco2)n1	-8%	?	?	?	?	19µM*
CCCn1nc(C(=O)Nc2cc(S(=O)(=O)Nc3ccc(OC)cc3)ccc2O)c2ccccc2c1=O	.	-2%	16µM*	.	.	.
SMILES	SMN2 splice up	ELG1 genotox	ELG1 repair inh	Rab9 prom act	NPC1 prom act	FLuc modulator
CCOC(=O)Nc1ccc2nc(Sc3ccc(Cl)cc3)sc2c1	.	-11%	-20%	-20%	-31%	?
Cc1ccc(S(=O)(=O)NC(=O)OC23COCN2COC3)cc1	-7%[9.22 µM]	.	.	.	.	.
CC(Cc1ccco1)NC(=O)c1cccc(S(=O)(=O)N(C)C)c1 (stereo not given)	.	15µM*	?	?	?	?
Cc1cc(C(=O)CSc2nnc(-c3ccco3)o2)c(C)n1-c1ccc2c(c1)OCCO2	-71%	-1%	?	-10%	-3%	-15%
COc1ccc(CN(C)C(=O)COc2cccc(-n3cnnn3)c2)cc1OC	.	4%	-12%	.	.	.
Cc1ccc2oc(-c3ccc(NC(=O)c4cccnc4)cc3)nc2c1	2µM*	?	?	2.2µM*	2.5µM*	6µM*
Cc1ccc(OCC(=O)c2ccc3c(c2)CCCC3)cc1C	22%	?	?	1.1µM*	0.56µM*	9.5µM*
CCOc1ccc(OCC)c(NS(=O)(=O)c2c(C(=O)N3CCCCCC3)c(C)n(C)c2C)c1	.	.	.	.	.	-5%
OCC(O)C(O)C(O)C(O)C(O)CO (stereo not given)	9%	.	.	.	.	.
CCCSc1nnc(Nc2ccccc2C)s1	?	?	?	2.8µM*	28%	19µM*
CCCc1ncc(CN2CCC(C(=O)Nc3cccc(-c4cscn4)c3)CC2)cn1	.	-9%	8.2µM*	-19%	-9%	-1%
CCc1c(C)sc(NC(=O)c2cccs2)c1C#N	11µM*	?	?	?	?	7.6µM*
CC[C@H](C)Cc1cn([C@@H](CCCN=C(NC(=O)OC(C)(C)C)NC(=O)OC(C)(C)C)C(=O)NCCCCCCCCCCC(=O)N2CCN(C(=O)OC(C)(C)C)CC2)nn1	.	-40%	7.3µM*	1%	-10%	-2%
C/C(=N\O)c1ccc2c3ccccc3n(C)c2c1	40%	?	?	?	?	19µM*
CC1(C)C(O)C=C[C@@]2(C)C1CC(=O)O[C@@]1(C)C3=CC(=O)OC(c4ccoc4)[C@]3(C)CCC21 (stereo not given in full)	-41%	.	.	.	.	.
O=C(/C=C/c1ccc2c(c1)OCO2)Nc1cccnc1	13µM*	3.7µM*	?	1.3µM*	2.2µM*	2.4µM*

Screening data as filed in PubChem BioAssay.
